A selection: hits, their analogues and other compounds. The true share with any hit is near 1%.
gsp antag – qHTS for Antagonists of gsp, the Etiologic Mutation Responsible for Fibrous Dysplasia/McCune-Albright Syndrome: qHTS; gsp-mutant cells, cAMP HTRF, 30 min; actives 0.4% (n = 340,000); Potency, µM (series often up to 76.9 µM), without a hit: at the highest dose activity change, negative = inhibition, most hits filed as inhibitors; calls by dose curve; cell line not stated here;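 further: intracellular cAMP measured with PDE inhibitor Ro 20-1724 present during compound exposure; potency means the concentration at half of the fitted maximal effect; on the % scale 0 is the no-effect control and ±100 the full control effect; nearly all actives have a fitted effect of over 65% in size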
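HTRF cAMP read-out (cAMP-d2 plus anti-cAMP antibody-K in lysis buffer, 30 min RT). Before lysis, cells are exposed to compounds with […] for 30 min at 37C in DPBS containing Ca/Mg, BSA and Tween 20.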
RXFP1 ag – qHTS Assay for Agonists of the Relaxin Receptor RXFP1; Potency, µM (top dose mostly 57.5 µM), inactives show at the highest dose activation, most hits filed as activators; actives 0.3% (n = 370,000); HEK293T-RXFP1 cAMP TR-FRET, 30 min; response scale: percent of porcine relaxin response, buffer zero; Relaxin receptor 1 (Homo sapiens), Q9HBX9; AID 2676, 2010; active means well fitted activation curve with a large enough effect; inconclusive means small, poorly fitted or top-dose-only effect; further: potency means the concentration at half of the fitted maximal effect; on the % scale 0 is the no-effect control and ±100 the full control effect; nearly all actives have a fitted effect of over 60% in size
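HEK293 cells stably expressing RXFP1, treated 30 min at 37C with compounds plus PDE4 inhibitor Ro 20174; cAMP measured by HTRF TR-FRET. Normalized to buffer and 29 nM porcine relaxin; EC50 by Hill fit.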
gsp agonist – qHTS for Agonist of gsp, the Etiologic Mutation Responsible for Fibrous Dysplasia/McCune-Albright Syndrome: qHTS. gsp mutant cells, cAMP HTRF, 30 min. Potency, µM (top dose mostly 76.9 µM), for the others: at the highest dose activation (cAMP increase), actives largely listed as activators. actives 0.13% (n = 340,000); active means well fitted activation curve with a large enough effect; inconclusive means small, poorly fitted or top-dose-only effect, or another doubt; inactive means no such curve, though single readings can be large or run the other way; cell line not stated here;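 further: phosphodiesterase inhibitor Ro 20-1724 added with compounds to block cAMP breakdown; potency means the concentration at half of the fitted maximal effect; nearly all actives have a fitted effect of over 60% in size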
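Cells in DMEM/10% FBS with G418 were pretreated with compounds in DMSO plus […] (300 uM stock) for 30 min at 37C. cAMP was measured by HTRF (cAMP-d2 plus anti-cAMP antibody-K) after 30 min at room temperature.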
TSHR antagonist – Antagonists of the Thyroid Stimulating Hormone Receptor: HTS campaign; TSHR-expressing cells, TSH-stimulated cAMP HTRF, 2 h; hits give low values; Thyrotropin receptor (Homo sapiens), P16473; activity change, negative = inhibition, % at 11.5 µM; AID 504810, 2011; actives 0.2% (n = 330,000);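 active means activity change below a set negative limit, meaning inhibition stronger than a set level, cut at about -70% in these data; inconclusive means activity change between two set negative limits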; further: on the % scale 0 is the no-effect control and ±100 the full control effect
Target sequence (P16473 whole entry, looked up): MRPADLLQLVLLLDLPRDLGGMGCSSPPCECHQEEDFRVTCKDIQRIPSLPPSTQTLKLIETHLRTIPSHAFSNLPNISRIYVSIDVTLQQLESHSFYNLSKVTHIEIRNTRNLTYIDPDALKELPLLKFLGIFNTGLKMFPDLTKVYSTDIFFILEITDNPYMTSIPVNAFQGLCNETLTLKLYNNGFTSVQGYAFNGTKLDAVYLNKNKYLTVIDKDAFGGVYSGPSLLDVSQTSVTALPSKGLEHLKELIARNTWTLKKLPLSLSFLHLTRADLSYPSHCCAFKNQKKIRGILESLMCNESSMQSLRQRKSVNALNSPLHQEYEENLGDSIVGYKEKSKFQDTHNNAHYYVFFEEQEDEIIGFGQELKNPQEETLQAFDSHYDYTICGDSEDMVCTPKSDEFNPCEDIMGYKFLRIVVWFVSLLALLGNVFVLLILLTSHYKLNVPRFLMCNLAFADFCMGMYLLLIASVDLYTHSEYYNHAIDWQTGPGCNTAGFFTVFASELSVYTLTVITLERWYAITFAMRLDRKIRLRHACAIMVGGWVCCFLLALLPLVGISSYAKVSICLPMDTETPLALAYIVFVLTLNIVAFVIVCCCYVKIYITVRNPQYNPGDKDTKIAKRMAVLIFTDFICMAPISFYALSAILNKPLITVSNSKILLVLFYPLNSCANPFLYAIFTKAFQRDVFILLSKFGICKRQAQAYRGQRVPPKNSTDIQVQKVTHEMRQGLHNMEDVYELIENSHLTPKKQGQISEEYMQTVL
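Antagonism was scored as loss of TSH-driven cAMP in TSHR cells, stimulated with 4nM TSH (EC80) for 2 hours at 37 deg C and detected by homogeneous HTRF competition immunoassay.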
RXFP1 antagonist – qHTS Assay for Antagonists of the Relaxin Receptor RXFP1. Relaxin receptor 1 (Homo sapiens), Q9HBX9. HEK293-RXFP1, relaxin-stimulated cAMP HTRF, 30 min; hits give low values. activity change, negative = inhibition, % at 57.5 µM. actives 0.59% (n = 350,000). AID 1259400, 2018;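 active means activity change of -60% or lower, but not beyond a set lower limit; inconclusive means change between -60% and -40%, or beyond the set limit; inactive means change above -40%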; further: on the % scale 0 is the no-effect control and ±100 the full control effect
Starred values were filed as active, the others as inactive; ! = a repeat was not active; [ ] = remark or other dose.

Results for CCCCOc1ccccc1Cn1c(=O)sc2ccccc21 ?
RXFP1 ag: 0%; RXFP1 antagonist: -68*

How did CC(C)c1ccc(NS(=O)(=O)c2ccc3nc(-c4ccccc4)[nH]c3c2)cc1 do in these assays?
RXFP1 ag: 1%; RXFP1 antagonist: -69*

How did Cc1cccc(NC(=O)Cn2c(=O)nc(-c3ccccc3)c3ccccc32)c1C do in these assays?
RXFP1 ag: 1%; RXFP1 antagonist: 3

Results for CC1=NNC(=O)/C1=C\c1cn(-c2ccccc2)nc1-c1cccs1 ?
gsp antag: 94%; RXFP1 ag: 4%; gsp agonist: 1%; TSHR antagonist: -5; RXFP1 antagonist: inconclusive

What do the screens show for `CCOC(=O)C1CCN(C(=O)c2oc3ccc4c(c3c2C)C(O)CC2(CCCCC2)O4)CC1` (stereo not drawn)?
gsp antag: 0%; RXFP1 ag: 0%; gsp agonist: -1%; TSHR antagonist: -11; RXFP1 antagonist: -94*

Results for COc1cc(/C=N/NC(=O)c2ccccn2)ccc1OC(=O)c1ccc(Br)cc1 ?
gsp antag: -7%; RXFP1 ag: 0%; gsp agonist: -34%; TSHR antagonist: -1; RXFP1 antagonist: -34

How did CCOc1ccc(NC(=O)CSc2ncc(S(=O)(=O)c3ccc(F)c(C)c3)c(=O)[nH]2)cc1 do in these assays?
RXFP1 ag: 1%

How did COc1ccc(-c2nn(-c3ccccc3)cc2/C=C2/SC(=S)N(CCC(=O)O)C2=O)c(C)c1 do in these assays?
gsp antag: 32µM*; RXFP1 ag: 1%; gsp agonist: -4%; TSHR antagonist: -3; RXFP1 antagonist: -4

How did CCOC(=O)C1=C(CC)Nc2ccccc2N=C1NC(=O)CCNC(C)=O do in these assays?
gsp antag: -13%; RXFP1 ag: 0%; gsp agonist: -2%[15.4 µM]; TSHR antagonist: 4; RXFP1 antagonist: -75*

How did COc1cccc(CN2CCN(Cc3cccn3-c3cccnc3)CC2CCO)c1 (stereo not drawn) do in these assays?
gsp antag: 50µM*; RXFP1 ag: 1%; gsp agonist: -13%; TSHR antagonist: 4; RXFP1 antagonist: -7

What do the screens show for `COCCn1c(=N)c(C(=O)NCCc2ccc(OC)cc2)cc2c(=O)n3cccc(C)c3nc21`?
gsp antag: 12%; RXFP1 ag: 1%; gsp agonist: 1%; TSHR antagonist: 0; RXFP1 antagonist: -13

What do the screens show for `C=C1C(=O)c2sccc2C(c2ccc(OC)c(OC)c2)C1COC(C)=O` (stereo not drawn)?
gsp antag: 4%; gsp agonist: -66%; RXFP1 antagonist: -104*

What do the screens show for `CCOC(=O)c1sc2nc(NC(=O)C3CC3)sc2c1C`?
gsp antag: 5%; RXFP1 ag: -1%; gsp agonist: 16%; TSHR antagonist: 8; RXFP1 antagonist: 1

What do the screens show for `O=C(NC(=S)Nc1ccc2c(c1)OCCO2)c1ccccc1`?
gsp antag: 32µM*; RXFP1 ag: -1%; gsp agonist: -31%; TSHR antagonist: -10; RXFP1 antagonist: 0

How did Cc1nc(SCC(=O)NC2CC2)c2c(C)c(C)sc2n1 do in these assays?
gsp antag: -4%; RXFP1 ag: 16%; gsp agonist: 10%[15.4 µM]; TSHR antagonist: -8; RXFP1 antagonist: -6

How did CCCCSc1nc2sc3c(c2c(=O)n1-c1ccccc1C)CC(C)(C)OC3 do in these assays?
RXFP1 ag: -2%

What do the screens show for `CC(=O)Nc1ccc(NS(=O)(=O)c2cc([N+](=O)[O-])ccc2C)cc1`?
RXFP1 ag: 2%; gsp agonist: 7%[15.4 µM]; TSHR antagonist: 12; RXFP1 antagonist: -4

Results for O=C(Nc1ccccc1)c1ccc(=O)n(Cc2ccc(F)c(F)c2)c1 ?
gsp antag: -11%; RXFP1 ag: -1%; gsp agonist: -2%; TSHR antagonist: -6; RXFP1 antagonist: -62*

What do the screens show for `Nc1ccc([N+](=O)[O-])c(C(F)(F)F)c1`?
RXFP1 antagonist: 16

How did COc1ccccc1C(=O)Nc1ccc(C(=O)Nc2ccccc2C(=O)O)cc1 do in these assays?
gsp antag: 35µM*; RXFP1 ag: 2%; gsp agonist: inconclusive; TSHR antagonist: 3; RXFP1 antagonist: -18

What do the screens show for `CCOC(=O)C1CCN(C(=O)c2sc3ncn(CC(=O)N4CCCCC4)c(=O)c3c2C)CC1`?
gsp agonist: 16µM*; RXFP1 antagonist: 2

How did O=C(Nc1nc2c(Cl)ccc(Cl)c2s1)C1CC1 do in these assays?
gsp antag: 4%; RXFP1 ag: 0%; gsp agonist: -1%; TSHR antagonist: 2; RXFP1 antagonist: -3

How did COc1ccc(Br)cc1CNC(=O)CCCn1c(=O)c2cccn2c2ccccc21 do in these assays?
RXFP1 ag: 11%; RXFP1 antagonist: -40

How did Cc1ccc(S(=O)(=O)Nc2ccccc2-c2ccccc2NS(=O)(=O)c2ccc(C)cc2)cc1 do in these assays?
gsp antag: 40µM*; RXFP1 ag: -4%; gsp agonist: -3%; TSHR antagonist: -1; RXFP1 antagonist: -16

How did Nc1ccc(N=Nc2ccccc2O)c(N)c1 do in these assays?
gsp antag: -4%; gsp agonist: -4%[15.4 µM]; RXFP1 antagonist: 3

How did O=C(CN1CCCCC1)Nc1c2c(nc3ccccc13)N(c1ccccc1)CC2 do in these assays?
gsp antag: 12%; RXFP1 ag: 25µM*; gsp agonist: inconclusive; TSHR antagonist: 5; RXFP1 antagonist: 48

Results for CCOc1c(Cl)cc(CNc2ccc(N3CCCC3)cc2)cc1OC ?
gsp antag: 5%; RXFP1 ag: 0%; gsp agonist: 7%[15.4 µM]; TSHR antagonist: -9; RXFP1 antagonist: -75*

Results for COc1ccc(-c2nn(-c3ccccc3)cc2/C=C2/SC(=S)N(CCC(=O)O)C2=O)cc1 ?
gsp antag: 32µM*; RXFP1 ag: 1%; gsp agonist: -5%[15.4 µM]; TSHR antagonist: -8; RXFP1 antagonist: -6
